Bioassay records as filed in PubChem.
LGR2 antag: Drosophila LGR2 receptor signaling inhibition. HEK293 LGR2, CRE-luciferase, bursicon-stimulated, 4 h. inhibition, % at 9.99 µM. 0.35% of 380,000 active;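 active = drop in luminescence signal, shown as inhibition above about 50% in the replicate tests, limit read from the data, passing the limit was not always enough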;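 note: agonist challenge used bursicon conditioned medium at about half maximal strength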
EWS-Fli block: blocks EWS/Fli oncoprotein-driven transcription; A673 NR0B1-luciferase reporter, viability-normalised; inhibition, % at 12.6 µM; 0.67% of 350,000 active; AID 651661;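 active = mean inhibition of at least 50% after viability correction, with every replicate also passing that limit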;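 note: firefly luciferase signal divided by Alamar Blue viability fluorescence both relative to DMSO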
Shn3 inh set2: inhibitors of Schnurri-3 3'UTR reporter in osteoblasts; Clone20 osteoblast Shn3 3'UTR firefly luciferase, 24 h; inhibition, % at 12.5 µM; 0.52% of 360,000 active; AID 588674;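 active = mean inhibition of at least 75% with every replicate also reaching 75%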;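 note: 0% = median of neutral control wells and 100% = pilot-screen positive control compound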
KKLEB tox: counter-screen for CF NF-kB inhibitors: cytotoxicity; KKLEB CF airway cells viability, ATPlite luminescence, overnight; stronger effect = lower value; cells stimulated with P. aeruginosa culture filtrate; activity change (cytotoxicity), % at 5 µM; 0.36% of 360,000 active; AID 602141;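 active = corrected activity change at or below -50% at 5 µM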
CF NFkB inh: blocks PAF-induced NF-kB reporter in cystic fibrosis cells. KKLEB NF-kB-GFP reporter, GFP fluorescence overnight. 0.86% of 360,000 active. inhibition, % at 5 µM;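 active = at least 50% inhibition at 5 µM, scaled per plate between neutral and stimulator controls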;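 note: PAF is a Pseudomonas aeruginosa culture filtrate used as stimulus; plate controls were PAF-stimulated DMSO wells for no effect and unstimulated DMSO wells for full effect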
PAX8 reporter: PAX8 transcriptional activity inhibition; RMG-I TPO-luciferase reporter, SteadyGlo, 24 h; inhibition, % at 12.6 µM; 1.2% of 360,000 active; AID 652154;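 active = mean replicate inhibition at least 60% with every replicate also reaching 60%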;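 note: luciferase light reporting Pax8 driven TPO promoter activity; plate controls were median of neutral control wells for no effect and mitoxantrone controls for full effect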
CF NFkB conf: confirmation of cystic fibrosis induced NF-kB inhibitors. shares compounds with CF NFkB inh. KKLEB CF airway cells, PAF-induced NF-kB-GFP fluorescence, overnight. inhibition, % at 5 µM. 64% of 1,300 active; in the data active = inhibition above about 40%;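 note: stimulus PAF is a Pseudomonas aeruginosa filtrate and not platelet activating factor; plate controls were DMSO wells with stimulus for no effect and unstimulated DMSO wells for full effect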
The depositor's hits bear a star; ? = inconclusive; / = no result shown. Compounds with a hit are over-represented: about 2% of the library has one in this group of screens.

SMILES | LGR2 antag | EWS-Fli block | Shn3 inh set2 | KKLEB tox | CF NFkB inh | PAX8 reporter | CF NFkB conf
Cc1cc2ncc(-c3cccs3)nc2cc1C | 71* | 29 | -2 | -34 | -18 | -23 | /
Cc1c(-c2ccccc2)oc2c(C(=O)N3CCN(c4ccc([N+](=O)[O-])cc4)CC3)cccc2c1=O | 43 | -8 | 26 | -20 | 82* | -9 | 82*
CC(=O)Nc1ccc(C(=O)Nc2nc(-c3ccccn3)cs2)cc1 | / | -13 | -22 | -10 | 16 | 0 | /
COc1ccc(-c2cc(=O)oc3cc(OC(=O)C4CCCCC4)ccc23)cc1 | 11 | -12 | 8 | 0 | 74* | 2 | 84*
C[C@H]1CN([C@@H](C)CO)C(=O)Cc2cc(NC(=O)c3ccncc3)ccc2O[C@@H]1CN(C)CC1CCCCC1 | -7 | 2 | / | / | / | / | /
Cc1c(N=C2N=C(NC(=O)Nc3ccc(Cl)cc3)c3ccccc32)c(=O)n(-c2ccccc2)n1C | 18 | 5 | 3 | -41 | 51* | -2 | 18
Cc1ccc(CSc2ncn(-c3ccccc3)n2)cc1 | / | / | -43 | 16 | 3 | -10 | /
Cc1ccc(N2CCN(c3ncccc3[N+](=O)[O-])CC2)c(C)c1 | -31 | -7 | -10 | 9 | 17 | -13 | /
CCC(CO)Oc1cc(NCc2ccc(C)c(C)c2)c2ncn(C(C)C)c2c1 (centres undefined) | -4 | 12 | 80 | -11 | 52* | 9 | 12
Cc1nc(N2CCC(C(N)=O)CC2)c2c(-c3cccs3)csc2n1 | 24 | 2 | 15 | -16 | 67* | -8 | 68*
C[C@@H]1CN([C@H](C)CO)C(=O)c2cc(NC(=O)Cc3ccccc3)ccc2O[C@@H]1CN(C)S(=O)(=O)c1cn(C)cn1 | -13 | -6 | / | / | / | / | /
C[C@@H]1CN([C@H](C)CO)C(=O)Cc2cc(NC(=O)Nc3ccc(C(F)(F)F)cc3)ccc2O[C@H]1CN(C)Cc1ccc(Oc2ccccc2)cc1 | 4 | -9 | / | / | / | -11 | /
CC(C)c1ccc2c(c1)CC[C@H]1[C@](C)(CN)CCC[C@]21C | -4 | 50 | -4 | -17 | 21 | -6 | /
C[C@H]1CN([C@@H](C)CO)C(=O)c2cc(NC(=O)Nc3ccccc3)ccc2O[C@H]1CN(C)S(=O)(=O)c1ccc(F)cc1 | -19 | -10 | / | / | / | / | /
COc1ccc(NC(=O)Cn2nnc(C(=O)NCc3ccc(C)cc3)c2N)cc1Cl | 27 | / | 5 | -37 | 58* | -1 | 10
Cc1onc(-c2c(F)cccc2Cl)c1C(=O)Nc1cc(S(=O)(=O)N2CCCCC2)ccc1O | 11 | 15 | -2 | -14 | 56* | 22 | 48*
COc1ccc(OC)c(-c2cc(C(=O)Nc3ccccc3C(N)=O)c3ccccc3n2)c1 | / | 8 | 18 | -19 | 80* | 10 | 24
Cc1ccccc1Cn1c(=O)n(-c2ccccc2)c(=O)c2ccc(C(=O)NCc3ccco3)cc21 | 3 | -4 | 18 | -48 | 42 | -15 | /
COc1ccccc1NC(=O)N1CC[C@H]2[C@@H]1c1cc(C#Cc3ccc(F)cc3)ccc1N(C)[C@H]2CO | 13 | 0 | / | / | / | -4 | /
Cc1ccc(NC(=O)CSc2ncnc3ccccc23)cc1S(=O)(=O)N1CCOCC1 | 27 | 4 | 9 | -21 | 56* | -3 | 73*
C[C@@H]1CCCCO[C@H](CN(C)Cc2ccc(C(=O)O)cc2)[C@H](C)CN([C@@H](C)CO)C(=O)c2cc(NS(=O)(=O)c3cn(C)cn3)ccc2O1 | 2 | -12 | / | / | / | -8 | /
C[C@@H]1CCCCO[C@@H](CN(C)Cc2ccc(Cl)c(Cl)c2)[C@@H](C)CN([C@H](C)CO)C(=O)c2cc(NC(=O)Nc3ccc(F)cc3)ccc2O1 | -18 | 2 | / | / | / | 48 | /
CCC(=O)N[C@@H]1CC[C@@H](CC(=O)NCc2ccc(OC)cc2)O[C@H]1CO | 12 | 9 | / | / | / | -1 | /
Cc1ccc(NC(=O)Cn2ncc(Cl)c(Cl)c2=O)cc1S(=O)(=O)N1CCCCC1 | 6 | ? | 47 | -10 | 86* | 90* | -57
COCCNc1nc(Oc2cncc(Cl)c2)c2sccc2n1 | 8 | -4 | 12 | -20 | 62* | -6 | 78*
SMILES | LGR2 antag | EWS-Fli block | Shn3 inh set2 | KKLEB tox | CF NFkB inh | PAX8 reporter | CF NFkB conf
C[C@@H](NC(=O)c1coc(=O)c(Br)c1)c1ccccc1 | / | / | 16 | -6 | 74* | / | 60*
COCCN=c1scc(-c2ccco2)n1/N=C/c1ccc(O)c(O)c1O | 14 | 13 | 46 | -5 | -11 | 27 | /
C[C@@H]1CN([C@@H](C)CO)C(=O)c2cc(NC(=O)Nc3ccc(F)cc3)ccc2O[C@@H](C)CCCCO[C@@H]1CN(C)S(=O)(=O)c1cccs1 | -13 | -14 | / | / | / | -29 | /
COc1ccc(-c2nc3ccccc3n2Cc2ccc(C)cc2)cc1 | -3 | / | -20 | -2 | 0 | / | /
COc1ccc(C(=O)NC(C)c2ccccc2)cc1Br (centres undefined) | 22 | 4 | 5 | 1 | 11 | -3 | /
c1ccc(-c2cnc(-c3ccccc3)nn2)cc1 | 74* | 46 | -53 | -5 | -1 | -27 | /
Cc1ccc(CNC(=O)/C=C/[C@H]2O[C@@H](n3cc(C)c(=O)[nH]c3=O)C[C@@H]2O)o1 | -18 | 6 | -7 | 4 | 7 | 12 | /
COc1ccc(Nc2nc(-c3ccccc3)nc3ccccc23)cc1S(=O)(=O)N1CCOCC1 | 20 | 14 | / | -24 | 89* | 65* | 75*
CC(C)CN=C(NS(=O)(=O)c1ccccc1)C(Cl)(Cl)Cl | 94* | 45 | 65 | -23 | 88* | 100* | 93*
CCOC(=O)C(=Cc1ccc(OCc2ccc([N+](=O)[O-])cc2)c(OC)c1)C(=O)OCC | / | / | 84 | -3 | 54* | / | -253
CCCCCCSc1cccc(-c2nc3ccc(C)cn3c2NCc2ccccc2)c1 | -91 | -5 | -6 | 9 | 21 | -88 | /
O=C(C[C@@H]1CC[C@H](NC(=O)CC2CC2)[C@@H](CO)O1)NCc1ccc(Cl)cc1 | -19 | 2 | / | / | / | 1 | /
CCCNC(=O)Nc1ccc2c(c1)OC[C@@H](C)N(Cc1ccncc1)C[C@H](C)[C@@H](OC)CN(C)C2=O | 4 | 5 | / | / | / | 6 | /
Cc1cc2c(c(/C=C/C(=O)c3ccccc3)c1)OC1(C=C2)Oc2ccccc2C(=O)N1C (centres undefined) | 50* | 43 | 93* | -23 | 62* | 11 | -122
C[C@H](CO)N1C[C@H](C)[C@@H](CN(C)C(=O)C2CCCCC2)Oc2ncc(C#CC(C)(C)O)cc2C1=O | -6 | 14 | / | / | / | / | /
CN1C[C@H](O)COC[C@H]2O[C@@H](CC(=O)N3CCN(c4ccccc4)CC3)CC[C@@H]21 | 6 | 5 | / | / | / | -24 | /
Cc1ccc(CSc2nccc(-c3c(C)nc4ccccn34)n2)cc1 | 14 | 56* | 79 | -11 | 50* | 4 | 63*
COc1cc2cncc(Cc3ccc(Cl)cc3)c2cc1OC | / | / | 45 | -14 | 72* | / | 87*
COc1ccccc1C1CC(=O)Nc2cc3c(cc21)OCCO3 (centres undefined) | -2 | 40 | 58 | -16 | 34 | / | /
O=C(C[C@H]1CC[C@@H]2[C@H](COC[C@@H](O)CN2C(=O)Nc2cc(Cl)cc(Cl)c2)O1)N1CCCCC1 | -13 | -1 | / | / | / | -3 | /
